Assay outcomes deposited in PubChem BioAssay by several laboratories.
This is a sample that favours compounds with a hit; in the whole collection about 2.2% have one here.
NPR2 activator – human GC-B receptor activators, primary screen, HEK293 GC-B cells, cGMP TR-FRET, EC30 CNP. activation, % at 10 µM. actives 0.11% (n = 370,000). Atrial natriuretic peptide receptor 2 (Homo sapiens), P20594. 0% at EC30 CNP, 100% saturating CNP;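 active means activation at 10 µM reaching about 35% in either raw or pattern-adjusted values, limit read from the data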
NPR1 activator – GC-A stimulated cGMP production enhancers – HEK293 GC-A cells, cGMP TR-FRET, EC30 ANP, primary screen; 0% at EC30 ANP, 100% saturating ANP; activation, % at 10 µM; actives 0.14% (n = 370,000); AID 1671463, 2021; in the data active means activation above about 40%
ADAM17 inh – ADAM17 inhibitors, primary screen, biochemical, QFRET; recombinant ADAM17, EDANS/DABCYL FRET peptide cleavage; inhibition, % at 6.95 µM; actives 0.83% (n = 370,000);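 active means inhibition above the mean of compounds lying between control limits plus 3 SD, set per campaign, cut at about 8.5% in these data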;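 further: 0% = DMSO-only wells as the low control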
Target sequence (P78536 215-824 limits assumed): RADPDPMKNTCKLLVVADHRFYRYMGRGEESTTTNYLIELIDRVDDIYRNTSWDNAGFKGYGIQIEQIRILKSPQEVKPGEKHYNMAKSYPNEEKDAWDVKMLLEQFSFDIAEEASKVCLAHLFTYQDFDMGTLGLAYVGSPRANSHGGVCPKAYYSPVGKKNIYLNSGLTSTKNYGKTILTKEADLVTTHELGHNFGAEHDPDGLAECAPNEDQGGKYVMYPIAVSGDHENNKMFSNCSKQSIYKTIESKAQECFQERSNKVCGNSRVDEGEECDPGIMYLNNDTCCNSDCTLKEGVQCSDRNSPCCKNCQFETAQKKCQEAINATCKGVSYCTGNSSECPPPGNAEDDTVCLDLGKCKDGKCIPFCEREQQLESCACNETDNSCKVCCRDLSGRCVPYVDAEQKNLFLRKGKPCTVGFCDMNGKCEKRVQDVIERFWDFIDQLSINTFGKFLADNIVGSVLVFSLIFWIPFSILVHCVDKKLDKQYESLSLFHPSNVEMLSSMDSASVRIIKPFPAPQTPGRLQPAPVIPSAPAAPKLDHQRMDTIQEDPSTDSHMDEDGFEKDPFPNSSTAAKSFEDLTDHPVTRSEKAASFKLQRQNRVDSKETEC
proKLK7 act – proKLK7 zymogen activators, primary screen, biochemical, fluorescence intensity; purified proKLK7, EDANS-DABCYL substrate fluorescence; 100% is mature enzyme control, 0% vehicle; activation, % at 7 µM; actives 0.9% (n = 370,000);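 active means activation above the mean of all tested compounds plus 3 SD, computed per campaign excluding outliers beyond control limits, cut at about 13% in these data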
ADAM10 inh – human ADAM10 inhibitors, primary screen, biochemical, QFRET, HTS. actives 0.62% (n = 370,000). inhibition, % at 7 µM. recombinant ADAM10, EDANS/DABCYL FRET peptide cleavage, 3 h;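 active means inhibition above a per-campaign cutoff equal to the mean of compounds falling between control-based bounds plus 3 SD, cut at about 20% in these data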;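 further: 0% = DMSO wells while the 100% control is not disclosed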
ADAM10 confirm – human ADAM10 inhibitors, confirmation, biochemical, QFRET, triplicate; shares compounds with ADAM10 inh; ADAM10 QFRET peptide cleavage, EDANS fluorescence; inhibition, % at 6.95 µM; actives 1% (n = 2,100);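 active means inhibition above about 20% chosen separately for each screening run, limit read from the data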;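 further: 0% = DMSO wells and 100% = marimastat wells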
ADAM17 counter – ADAM17 inhibitors, counter-screen for ADAM10 exosite inhibitor project, biochemical, QFRET, high throughput | actives 0.5% (n = 2,100) | ADAM17 QFRET peptide cleavage, EDANS fluorescence | inhibition, % at 6.95 µM | shares compounds with ADAM10 inh;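 active means mean triplicate inhibition above the solvent-only control wells' mean plus 3 SD, cut at about 12% in these data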;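 further: 0% = DMSO wells and 100% = marimastat wells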
Starred values were filed as active, the others as inactive; i = inactive; x = no result shown.

SMILES	NPR2 activator	NPR1 activator	ADAM17 inh	proKLK7 act	ADAM10 inh	ADAM10 confirm	ADAM17 counter
O=C(NCc1cccs1)c1cc2c(s1)-c1ccccc1OC2	0.8	6.0	i	-18.2	i	x	x
S=C1NC(c2ccccc2)=CC(c2ccccc2)N1 (stereo not given)	-1.9	6.1	0.6	-0.5	-2.8	x	x
CN(C)CCNc1ccc(CO)c2sc3ccc(O)cc3c(=O)c12	-18.4	-9.3	2.0	0.5	0.0	x	x
CCOC(=O)C1CCN(C(=O)c2cc3c(=O)n4cccc(C)c4nc3s2)CC1	-0.5	7.9	-79.2	0.4	-251.8	x	x
Cc1ccc(OCc2nnc(SCC(=O)c3ccc4ccccc4c3)n2-c2ccc(Cl)cc2)cc1	11.4	-0.1	-5.2	-1.1	-23.1	x	x
Cc1ccc(NC(=O)c2nc[nH]c2C(=O)N[C@@H](C)c2ccccc2)cc1	-2.5	0.1	5.9	0.9	23.8*	4.8	2.1
COc1ccccc1Nc1ccc(NC(=O)c2cccc([N+](=O)[O-])c2C)cc1	7.0	10.6	8.1	-0.1	34.8*	12.6	3.5
CCN(c1ccccc1)S(=O)(=O)c1ccc(Cl)c(NC(=O)CSc2ncn[nH]2)c1	2.6	-0.8	2.0	-0.8	22.7*	3.0	3.1
CCc1c(-c2ccccc2)ncn1Cc1cccc(-c2ccccc2)c1	7.4	-6.7	16.6*	0.9	24.9*	6.7	2.5
O=C(/C=C/c1ccco1)NC(=S)Nc1ccccc1	-3.9	1.5	4.6	0.0	22.9*	3.2	1.4
CN1C(=O)c2cc(NS(=O)(=O)c3ccc(F)cc3)ccc2OC[C@H]2O[C@@H](CC(=O)NCC(F)(F)F)CC[C@@H]21	-4.1	5.6	-18.4	-0.3	26.3*	13.1	2.5
N#Cc1nc(-c2ccccc2)oc1NCC1CCCO1 (stereo not given)	3.4	6.9	-264.6	8.1	i	x	x
COC[C@@H]1CCCN1c1ccc2c(c1)O[C@@H]1CCN(C1)S2(=O)=O	4.2	3.0	-4.1	0.7	-6.3	x	x
Oc1ccc(Cl)cc1Sc1cc(Cl)ccc1O	1.4	3.8	6.3	0.9	25.5*	8.4	1.9
O=C(N/N=C/c1c(Nc2cccc(C(F)(F)F)c2)nc2ccccn2c1=O)c1ccccc1[N+](=O)[O-]	7.0	-0.5	1.0	0.7	31.6*	-0.2	-0.1
O=C(Nc1nc2ccccc2s1)C1c2ccccc2Oc2ccccc21	-0.9	1.1	8.4	-0.3	28.4*	9.9	3.2
O=C(Cc1cccc2ccccc12)Nc1cc(Cl)ccc1C(=O)O	-5.3	-3.8	4.3	0.3	22.9*	1.4	0.5
Cc1ccc(S(=O)(=O)NCC2CN(S(=O)(=O)c3ccc(C)cc3)c3ccccc3C(=O)N2c2ccc(F)cc2)cc1 (stereo not given)	-11.4	-4.9	5.4	x	22.6*	2.2	0.8
O=C(OCc1ccccc1Cl)c1cc([N+](=O)[O-])ccc1N1CCOCC1	1.4	-10.9	7.7	-0.3	19.9*	2.9	0.5
O=C(O)COc1cccc(/C=C2/SC(=S)N(Cc3ccccc3)C2=O)c1	5.2	-6.7	7.8	0.0	0.4	x	x
CC(=O)c1ccc(NC(=O)NC2CCCCN(Cc3cccc(Cl)c3)C2=O)cc1 (stereo not given)	-6.9	-0.5	6.5	0.1	10.6	x	x
CCN(CC)c1ccc(NC(=O)CSc2nnc(SCc3ccc(Cl)cc3)s2)cc1	-1.0	-3.9	2.2	-0.4	4.5	x	x
CN(C(=O)[C@@H](C1CC1)[C@@H](O)c1ccc2ccccc2c1)c1ccccc1	-0.7	-4.2	5.3	-0.2	87.2*	-0.3	0.0
CCN(CC)S(=O)(=O)c1cccc(NC(=O)COc2ccc(F)cc2Br)c1	4.5	5.4	2.1	-0.1	20.6*	-0.8	1.3
CCCCC[C@@H](C)N1C[C@@H](COCc2ccccc2)Oc2cc(N3CC[C@@H](O)C3)ccc2S1(=O)=O	-5.0	-5.5	5.5	0.1	20.5*	6.2	3.0
SMILES	NPR2 activator	NPR1 activator	ADAM17 inh	proKLK7 act	ADAM10 inh	ADAM10 confirm	ADAM17 counter
CCCOC(=O)c1ccc(Oc2c(-c3ccc(O)cc3O)n[nH]c2C)cc1	-6.5	3.4	5.8	0.2	22.0*	2.6	2.3
CC(C)C[C@H](NC(=O)c1[nH]cnc1C(=O)N[C@H](C)c1ccccc1)C(=O)OC(C)(C)C	5.2	-1.2	8.5	1.6	25.4*	4.2	1.7
CN(c1ccccc1)S(=O)(=O)c1nnc(NC(=O)c2ccco2)s1	1.1	3.5	0.5	-0.2	47.8*	4.4	1.1
Cc1ccc(C)c(S(=O)(=O)ON2C(=O)c3ccccc3C2=O)c1	4.5	16.3	-9.6	0.4	-31.0	x	x
Cc1ccc(CNC(=O)c2ccc(Cn3nc(C)c(Cl)c3C)o2)cc1	0.1	0.7	6.7	0.2	8.4	x	x
O=S1(=O)c2ccc(N3CCSCC3)cc2Oc2ccccc2CN1Cc1cn(Cc2ccc(Cl)cc2)nn1	6.4	2.4	3.0	-0.2	4.9	x	x
Cc1ccc(S(=O)(=O)c2c(N)n(Cc3ccco3)c3nc4ccccc4nc23)cc1	-6.7	-0.6	-499.5	-31.5	i	x	x
Cc1cccc(N2CCN(S(=O)(=O)c3ccc4c(c3)NC(=O)CS4)CC2)c1C	-4.6	-18.9	7.9	-0.2	23.2*	8.3	2.0
O=C(CNC(=O)c1nc[nH]c1C(=O)N1CCc2ccccc2C1)OCc1ccccc1	0.7	0.2	3.0	0.4	22.3*	-0.3	-0.2
CC(C)C[C@H](NC(=O)c1nc[nH]c1C(=O)NC(c1ccccc1)c1ccccc1)C(=O)OCc1ccccc1	3.2	-3.0	6.6	-0.1	23.2*	16.6	5.9
CSc1ccccc1NC(=O)C(=O)c1c[nH]c2ccccc12	-2.7	-4.9	6.0	-1.2	22.3*	7.4	1.7
CCCCN(C)C(=O)CSc1nnc(-c2cccnc2)n1C1CCCCC1	-8.4	2.2	-0.1	0.1	-1.3	x	x
CCOC(=O)c1c(N)sc2c(OCC)c(Br)ccc12	-4.7	-1.9	4.8	-1.8	22.7*	6.0	2.8
CCCNC(=O)c1cc(C2CCCCN2S(=O)(=O)c2ccccc2)on1 (stereo not given)	8.6	3.8	3.2	-0.5	83.8*	1.8	0.7
